Drawing on PubChem BioAssay (Tox21), this text covers Potency and outcome for eleven compounds.

Values without a mark were called inactive. Inconclusive results are not listed. Active and inactive are the calls of the source. Unless noted, calls follow the shape of the dose curve; as a rule, active = well fitted curve in the direction sought with a large enough effect in the repeat runs; inconclusive = weak or mixed curves; inactive = no such curve, though single readings can be large; an effect the other way counts as inactive or inconclusive.

The nature of test [1]: qHTS assay to identify small molecule agonists of the sonic hedgehog signaling (Shh) pathway (AID 1259368; calls by dose curve;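 also: NIH/3T3-derived 3T3Gli1-Luc cells carrying a stable Gli1-driven firefly luciferase reporter; series mostly up to about 92 µM; nearly all actives have a fitted effect of over 15% in size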). In outline: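 Mouse fibroblast (NIH/3T3) reporter cells with stably integrated Gli1-Luc were treated 24 hr with compound; firefly luciferase luminescence served as the read-out.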
In test [2] the target is Estrogen receptor beta (Homo sapiens) (UniProt Q92731). Nature of the test: qHTS assay to identify small molecule antagonists of the estrogen receptor beta (ER-beta) signaling pathway (AID 1259378; active = well fitted inhibition curve with a large enough effect in the signal ratio in the repeat runs, not every such curve was filed as active; the % refers to the signal ratio). In outline:
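ER-beta-UAS-bla HEK293T (GripTite) cells in 2% charcoal-stripped FBS medium were preincubated 6 hr at 37C, dosed with compound, then stimulated with 1 nM E2 (final) for 16 hr; beta-lactamase reporter read by B/G FRET fluorescence after 2 hr substrate loading.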

A short description of test [3]: qHTS assay to identify small molecule agonists of the androgen receptor (AR) signaling pathway in the presence of an antagonist - cell viability counter screen (AID 1259379).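 Also: MDA-kb2 human breast cancer cells carrying an MMTV luciferase reporter; series mostly up to about 92 µM; nearly all actives have a fitted effect of over 25% in size.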 In outline:
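A CellTiter-Fluor read-out measured viability of MDA-kb2 reporter cells (MMTV promoter with AR and GR response elements). Treatment: nilutamide 3.0uM final with compounds at 15 concentrations, 16 hr, 37C, 0% CO2.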
For orientation: Quantitative high-throughput screening tests each substance at several concentrations.

Test [4] is described as follows: qHTS assay to identify small molecule agonists of the estrogen receptor beta (ER-beta) signaling pathway - cell viability counter screen (AID 1259380). Also: nearly all actives have a fitted effect of over 30% in size. Also: potency is read from the fitted curve at half-maximal effect. Summed up: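 Cells used were ER-beta-UAS-bla HEK293T in medium with 2% charcoal-stripped FBS. They were treated for 16 hr at 37C. Viability came from CellTiter-Glo luminescence.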
Test [5] is described as follows: qHTS assay to identify small molecule antagonists of the estrogen receptor beta (ER-beta) signaling pathway - cell viability counter screen (AID 1259382). Also: series mostly up to about 92 µM; nearly all actives have a fitted effect of over 55% in size. In outline: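 Agonist-stimulated (1nM E2) ER-beta-UAS-bla HEK293T cells are incubated with library compounds for 16 hr at 37C. Cell viability is then assessed in the reporter-assay wells by adding CellTiter-Glo and reading luminescence after 30 min.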

Test [6] is described as follows: qHTS assay to identify small molecule agonists or antagonists of the thyroid stimulating hormone receptor (TSHR) signaling pathway - wild type cell line counter screen (AID 1259384; calls by dose curve). Summed up: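 Wild-type HEK293 cells were plated 18 h at 37 C/5% CO2, pin-dosed with compound plus Ro20-1724 medium, held 30 min at room temperature, then given cAMP-d2 and anti-cAMP-cryptate; fluorescence was read after 1 h. Fifteen concentrations, triplicate.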

The target in test [7] is Thyrotropin receptor (Homo sapiens) (UniProt P16473). Nature of the test: qHTS assay to identify small molecule antagonists of the thyroid stimulating hormone receptor (TSHR) signaling pathway (AID 1259385; calls by dose curve; also: nearly all actives have a fitted effect of over 20% in size). In outline: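 TSHR-HEK293 cells were plated and held 18 h at 37C/5% CO2, then given compound plus Ro20-1724 and stimulated with TSH at 1.5 ng/mL final. After 30 min at room temperature, cAMP was detected with cAMP-d2/anti-cAMP-cryptate (1 h) by fluorescence.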
Thyrotropin receptor (Homo sapiens), sequence (P16473 whole entry, looked up): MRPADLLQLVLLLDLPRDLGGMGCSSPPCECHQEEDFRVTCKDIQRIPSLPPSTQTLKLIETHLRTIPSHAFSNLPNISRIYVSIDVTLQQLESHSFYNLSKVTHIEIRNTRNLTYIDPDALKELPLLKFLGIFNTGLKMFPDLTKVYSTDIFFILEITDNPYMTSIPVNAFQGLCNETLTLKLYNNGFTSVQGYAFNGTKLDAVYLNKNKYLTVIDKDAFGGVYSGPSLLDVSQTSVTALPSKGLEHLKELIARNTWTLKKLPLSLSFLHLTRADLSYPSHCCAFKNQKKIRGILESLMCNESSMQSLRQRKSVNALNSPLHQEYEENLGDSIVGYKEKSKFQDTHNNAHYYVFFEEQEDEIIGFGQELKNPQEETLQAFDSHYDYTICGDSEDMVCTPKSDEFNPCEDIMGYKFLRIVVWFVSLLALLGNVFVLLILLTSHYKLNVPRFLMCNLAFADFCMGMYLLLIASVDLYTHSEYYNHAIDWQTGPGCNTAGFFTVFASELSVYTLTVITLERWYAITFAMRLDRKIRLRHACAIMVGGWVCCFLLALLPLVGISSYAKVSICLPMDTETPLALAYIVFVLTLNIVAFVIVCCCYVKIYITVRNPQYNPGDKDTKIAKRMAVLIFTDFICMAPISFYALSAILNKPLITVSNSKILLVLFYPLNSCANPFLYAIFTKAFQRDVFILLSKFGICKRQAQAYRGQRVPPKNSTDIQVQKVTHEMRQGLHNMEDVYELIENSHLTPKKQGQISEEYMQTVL

Test [8] can be described thus: qHTS assay to identify small molecule agonists of the estrogen receptor alpha (ER-alpha) signaling pathway in the presence of an antagonist - cell viability counter screen (AID 1259386).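 Also: cells exposed to compounds for 22 h at 37 °C before the viability read; nearly all actives have a fitted effect of over 30% in size.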 Also: potency is read from the fitted curve at half-maximal effect. In outline: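 ICI-182,780 at 10.0nM final accompanies the compound titration (15 concentrations, 22hr, 37C) on VM7Luc4E2 cells. The CellTiter-Fluor fluorescence readout runs in the same wells as the luciferase assay.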

The target in test [9] is Progesterone receptor (Homo sapiens) (UniProt P06401). Nature of the test: qHTS assay to identify small molecule agonists of the progesterone receptor (PR) signaling pathway (AID 1346784; calls by dose curve; also: nearly all actives have a fitted effect of over 30% in size). In outline: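 Compounds were tested for PR agonism in HEK 293T cells bearing a beta-lactamase gene under UAS control. Treatment lasted 16 hr at 37C; signal came from fluorescence of a FRET substrate.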
Progesterone receptor (Homo sapiens), sequence (P06401 whole entry, looked up): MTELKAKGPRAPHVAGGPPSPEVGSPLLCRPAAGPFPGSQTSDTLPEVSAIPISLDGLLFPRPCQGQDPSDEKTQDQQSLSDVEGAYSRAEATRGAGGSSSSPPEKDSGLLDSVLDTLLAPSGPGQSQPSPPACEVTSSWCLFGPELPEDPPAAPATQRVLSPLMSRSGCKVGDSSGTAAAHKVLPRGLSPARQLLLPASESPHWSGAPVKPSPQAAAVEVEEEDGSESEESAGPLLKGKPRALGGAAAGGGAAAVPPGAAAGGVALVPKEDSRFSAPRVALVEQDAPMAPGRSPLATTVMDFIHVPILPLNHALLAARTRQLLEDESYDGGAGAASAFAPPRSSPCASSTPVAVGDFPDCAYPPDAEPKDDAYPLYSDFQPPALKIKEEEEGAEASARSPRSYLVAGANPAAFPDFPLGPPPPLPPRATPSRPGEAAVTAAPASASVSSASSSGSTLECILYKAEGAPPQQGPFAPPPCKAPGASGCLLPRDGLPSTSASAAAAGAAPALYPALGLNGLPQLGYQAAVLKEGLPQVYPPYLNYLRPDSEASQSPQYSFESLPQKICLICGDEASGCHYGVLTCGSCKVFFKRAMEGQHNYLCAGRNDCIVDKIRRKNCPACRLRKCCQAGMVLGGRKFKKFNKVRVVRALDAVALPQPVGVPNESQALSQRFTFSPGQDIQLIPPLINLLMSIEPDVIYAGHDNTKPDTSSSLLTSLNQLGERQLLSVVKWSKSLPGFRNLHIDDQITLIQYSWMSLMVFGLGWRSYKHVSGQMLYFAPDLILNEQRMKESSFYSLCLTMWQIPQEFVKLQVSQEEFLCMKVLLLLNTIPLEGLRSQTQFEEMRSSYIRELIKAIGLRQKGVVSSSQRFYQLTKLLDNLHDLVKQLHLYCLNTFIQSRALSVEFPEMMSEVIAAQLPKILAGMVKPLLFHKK

The target is the same in test [10]. Nature of the test: qHTS assay to identify small molecule antagonists of the progesterone receptor (PR) signaling pathway (AID 1346795; active = well fitted inhibition curve with a large enough effect in the signal ratio in the repeat runs, not every such curve was filed as active; the % refers to the signal ratio; also: potency is read from the fitted curve at half-maximal effect). In outline:
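In HEK293T cells bearing the PR-UAS-bla reporter, compound effects on promegestone-driven (1 nM) beta-lactamase expression are assessed after 16 hr using a fluorescent FRET substrate incubated 2 hr at room temperature.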

The nature of test [11]: qHTS assay to identify small molecule antagonists of the progesterone receptor (PR) signaling pathway - cell viability counter screen (AID 1346798). Also: series mostly up to about 92 µM; nearly all actives have a fitted effect of over 50% in size. In outline: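 Following a 4 hr attachment, PR-UAS-bla HEK293T cells in charcoal-stripped FBS medium were exposed to compounds with R5020 for 16 hr; CellTiter-Glo was added and luminescence read after 30 min at room temperature.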

A short description of test [12]: qHTS assay to identify small molecule agonists of the progesterone receptor (PR) signaling pathway - cell viability counter screen (AID 1346799; calls by dose curve; also: nearly all actives have a fitted effect of over 45% in size). In outline:
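Here, 3,000 PR-UAS-bla HEK293T cells per well were treated with compounds for 16 hr after a 6 hr preincubation at 37C and 5% CO2; cell viability is the CellTiter-Glo luminescence signal.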

A short description of test [13]: qHTS assay to identify small molecule antagonists of the TGF-beta/Smad signaling pathway - cell viability counter screen (AID 1346824). Also: nearly all actives have a fitted effect of over 50% in size. Summed up:
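SBE-bla HEK 293T cells were plated overnight at 37 C, then given compounds in DMSO plus TGF-beta1 (added as 0.25 ng/mL solution) for 5 hr. After the bla read, CellTiter-Glo was added to the same wells and luminescence read after 30 min at room temperature.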

A short description of test [14]: qHTS assay to identify small molecule agonists of the TGF-beta/Smad signaling pathway - cell viability counter screen (AID 1346829). Also: top concentration of the series differs between compounds; nearly all actives have a fitted effect of over 45% in size. Summed up:
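After overnight seating at 37 C and 5% CO2, reporter cells got compounds for 5 hr and FRET substrate for 2 hr; cell viability then came from CellTiter-Glo luminescence.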

A short description of test [15]: qHTS assay to identify small molecule agonists of the TGF-beta/Smad signaling pathway (AID 1346859; active = well fitted activation curve with a large enough effect in the signal ratio in the repeat runs, not every such curve was filed as active; the % refers to the signal ratio; also: series mostly up to about 77 µM). Summed up: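 Each well held 4,000 SBE-bla HEK 293T cells incubated overnight before compound addition; 5 hr later the cleavable FRET substrate went on for 2 hr at room temperature, and fluorescence was read at two emissions.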
In test [16] the target is Thyrotropin-releasing hormone receptor (Homo sapiens) (UniProt P34981). Nature of the test: qHTS assay to identify small molecule antagonists of the thyrotropin-releasing hormone receptor (TRHR) signaling pathway (AID 1346877; active = well fitted inhibition curve with a large enough effect in the repeat runs, not every such curve was filed as active; also: series mostly up to about 51 µM). Summed up: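 Screening used HEK293 cells engineered with TRHR, with a brief 5 min room-temperature compound exposure preceding addition of TRH to 1 nM. The read-out was kinetic calcium-dye fluorescence, concentration-response from 15 doses in triplicate.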
Thyrotropin-releasing hormone receptor (Homo sapiens), sequence (P34981 whole entry, looked up): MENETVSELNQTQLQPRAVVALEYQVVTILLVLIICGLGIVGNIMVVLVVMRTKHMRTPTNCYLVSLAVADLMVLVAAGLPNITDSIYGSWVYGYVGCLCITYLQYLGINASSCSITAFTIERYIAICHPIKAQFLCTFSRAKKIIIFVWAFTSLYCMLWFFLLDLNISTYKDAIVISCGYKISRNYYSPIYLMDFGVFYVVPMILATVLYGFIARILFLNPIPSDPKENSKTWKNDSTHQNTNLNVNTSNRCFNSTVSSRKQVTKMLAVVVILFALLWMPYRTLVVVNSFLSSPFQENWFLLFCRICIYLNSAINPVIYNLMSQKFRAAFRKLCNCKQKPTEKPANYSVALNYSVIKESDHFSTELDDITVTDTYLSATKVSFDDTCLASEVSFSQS

A short description of test [17]: qHTS assay to identify small molecule antagonists of the sonic hedgehog signaling (Shh) pathway (AID 1259369; calls by dose curve; also: nearly all actives have a fitted effect of over 45% in size). Summed up: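 Conditioned medium drives Shh signalling in 3T3Gli1-Luc cells; compounds in DMSO co-applied, 24hr at 37 C, then luciferase luminescence.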
Test [18] addresses Estrogen receptor beta (Homo sapiens) (UniProt Q92731). Nature of the test: qHTS assay to identify small molecule agonists of the estrogen receptor beta (ER-beta) signaling pathway (AID 1259377; active = well fitted activation curve with a large enough effect in the signal ratio in the repeat runs, not every such curve was filed as active; the % refers to the signal ratio). Summed up:
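Read-out: beta-lactamase FRET fluorescence. Cell line: ER-beta-UAS-bla HEK293T in 2% charcoal-stripped FBS. Exposure: 16 hr at 37C. Substrate step: 2 h at room temperature.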

In test [19] the target is Estrogen receptor (Homo sapiens) (UniProt P03372). Nature of the test: qHTS assay to identify small molecule agonists of the estrogen receptor alpha (ER-alpha) signaling pathway in the presence of an antagonist (AID 1259383; calls by dose curve; also: top concentration of the series differs between compounds; nearly all actives have a fitted effect of over 15% in size). In outline:
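Using VM7Luc4E2 cells seeded 24hr before treatment, antagonist ICI-182,780 (10.0nM final) was added, followed by compounds at 15 concentrations. Plates incubated 22hr; ONE-Glo luminescence quantified reporter activity.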

For test [20], the target named is Androgen receptor (Homo sapiens) (UniProt P10275). Nature of the test: qHTS assay to identify small molecule agonists of the androgen receptor (AR) signaling pathway in the presence of an antagonist (AID 1259381; calls by dose curve; also: potency is read from the fitted curve at half-maximal effect; nearly all actives have a fitted effect of over 15% in size). Summed up: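 Using human MDA-kb2 cells with an MMTV promoter–luciferase construct (AR and GR response elements), agonist activity is scored under 3.0uM nilutamide (final) co-treatment; 16hr incubation, 37C, luminescence readout via ONE-Glo.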
Androgen receptor (Homo sapiens), sequence (P10275 whole entry, looked up): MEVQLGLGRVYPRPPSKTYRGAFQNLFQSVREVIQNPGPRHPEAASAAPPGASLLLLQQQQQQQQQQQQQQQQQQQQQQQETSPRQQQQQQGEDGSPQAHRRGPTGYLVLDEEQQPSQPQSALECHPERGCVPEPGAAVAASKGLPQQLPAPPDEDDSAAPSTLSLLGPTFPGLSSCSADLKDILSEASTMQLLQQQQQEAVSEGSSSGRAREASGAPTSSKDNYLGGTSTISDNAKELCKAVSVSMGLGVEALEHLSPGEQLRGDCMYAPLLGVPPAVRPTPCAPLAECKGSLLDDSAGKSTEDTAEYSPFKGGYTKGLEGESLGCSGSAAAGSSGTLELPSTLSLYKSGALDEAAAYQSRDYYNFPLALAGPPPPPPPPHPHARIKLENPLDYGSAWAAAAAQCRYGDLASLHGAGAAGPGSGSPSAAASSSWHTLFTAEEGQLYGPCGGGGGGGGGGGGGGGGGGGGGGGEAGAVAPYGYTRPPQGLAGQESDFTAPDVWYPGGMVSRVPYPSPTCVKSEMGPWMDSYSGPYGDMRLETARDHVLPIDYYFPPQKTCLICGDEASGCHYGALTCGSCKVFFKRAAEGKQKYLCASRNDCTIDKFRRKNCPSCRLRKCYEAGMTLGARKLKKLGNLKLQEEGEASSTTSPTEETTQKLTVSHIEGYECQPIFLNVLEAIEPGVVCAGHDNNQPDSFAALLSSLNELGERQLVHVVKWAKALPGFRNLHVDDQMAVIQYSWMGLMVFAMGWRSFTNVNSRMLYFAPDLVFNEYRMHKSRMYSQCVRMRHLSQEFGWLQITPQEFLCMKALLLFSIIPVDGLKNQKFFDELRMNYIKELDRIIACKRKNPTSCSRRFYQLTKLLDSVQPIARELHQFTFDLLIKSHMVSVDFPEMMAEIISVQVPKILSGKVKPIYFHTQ

Estrogen receptor beta (Homo sapiens), sequence (Q92731 whole entry, looked up): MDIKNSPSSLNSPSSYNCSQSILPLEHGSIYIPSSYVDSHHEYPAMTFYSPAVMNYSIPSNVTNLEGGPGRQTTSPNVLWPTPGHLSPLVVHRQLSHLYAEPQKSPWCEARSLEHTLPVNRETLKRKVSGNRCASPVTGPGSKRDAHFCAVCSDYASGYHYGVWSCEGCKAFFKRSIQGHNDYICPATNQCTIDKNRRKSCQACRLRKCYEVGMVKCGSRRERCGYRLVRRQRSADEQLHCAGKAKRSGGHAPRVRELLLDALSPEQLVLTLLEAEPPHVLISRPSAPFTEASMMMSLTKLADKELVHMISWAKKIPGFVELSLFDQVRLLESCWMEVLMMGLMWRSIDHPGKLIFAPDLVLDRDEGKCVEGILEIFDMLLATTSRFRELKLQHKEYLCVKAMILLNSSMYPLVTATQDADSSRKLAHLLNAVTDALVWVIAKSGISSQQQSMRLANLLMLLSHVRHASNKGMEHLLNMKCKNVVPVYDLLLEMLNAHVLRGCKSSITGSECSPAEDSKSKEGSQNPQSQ
Estrogen receptor (Homo sapiens), sequence (P03372 whole entry, looked up): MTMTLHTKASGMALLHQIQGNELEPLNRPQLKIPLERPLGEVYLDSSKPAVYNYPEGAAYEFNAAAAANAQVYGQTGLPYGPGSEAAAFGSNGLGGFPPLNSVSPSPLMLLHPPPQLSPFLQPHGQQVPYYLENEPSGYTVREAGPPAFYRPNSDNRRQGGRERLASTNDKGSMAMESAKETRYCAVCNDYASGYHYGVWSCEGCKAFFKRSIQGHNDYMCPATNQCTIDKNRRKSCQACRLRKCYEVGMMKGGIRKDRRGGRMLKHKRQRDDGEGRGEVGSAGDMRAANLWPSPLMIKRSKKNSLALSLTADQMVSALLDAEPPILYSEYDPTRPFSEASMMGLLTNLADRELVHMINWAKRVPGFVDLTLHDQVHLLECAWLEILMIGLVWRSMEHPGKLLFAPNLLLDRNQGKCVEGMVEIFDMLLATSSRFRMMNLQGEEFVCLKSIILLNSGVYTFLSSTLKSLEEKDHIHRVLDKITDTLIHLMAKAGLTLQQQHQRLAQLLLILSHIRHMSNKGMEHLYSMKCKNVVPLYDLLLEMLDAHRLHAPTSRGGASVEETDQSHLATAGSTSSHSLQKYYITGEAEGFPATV

Take `Clc1cccc2ccccc12`: the Potency result in test [1], in test [2], in test [3], in [4], in [5] and in test [7] was “inactive” each time. In addition, the Potency entry in test [8], in test [9], in test [10], in test [11], in test [12] and in [13] was “inactive” each time. The Potency result in test [14] and in test [16] was “inactive” in each case. Besides, the call in test [6] and in test [15] was inactive.
As for `COc1cc(Cl)c(OC)cc1Cl`, the Potency entry in test [17], in [18], in test [2], in test [3], in [4] and in test [5] was “inactive” each time. Further, the Potency result in [19], in [8], in test [9], in test [10], in test [11] and in test [12] was “inactive” each time. The Potency entry in test [13], in test [14] and in test [16] was “inactive” throughout. The call in [15] was inactive.
As for `Cc1c(F)c(F)c(COC(=O)C2C(/C=C(\Cl)C(F)(F)F)C2(C)C)c(F)c1F` (stereo unspecified), the Potency result in [1], in test [18], in [2], in test [3], in [5] and in [7] was “inactive” in each case. Also, the Potency entry in test [8], in test [9], in test [11], in [12], in test [14] and in test [16] was “inactive” throughout. For the same compound, the compound was classed as inactive in test [6] and in [15].
Consider `CCC(COC(=O)c1cc(OC)c(OC)c(OC)c1)(c1ccccc1)N(C)C` (stereo unspecified), for which the Potency result in [1], in test [18], in [2], in test [4], in [5] and in [8] was “inactive” each time. Besides, the Potency result in test [13], in [14] and in [16] was “inactive” throughout. Further, the result in test [15] was inactive.
`C=CC(=O)NCNC(=O)C=C`: the Potency result in [1], in test [3], in test [5], in test [19], in [8] and in [9] was “inactive” each time. For the same compound, the Potency entry in test [11], in [14] and in [16] was “inactive” in each case. For the same compound, the Potency in test [20] is 48.6 µM (active). Also, the result in test [6] and in [15] was inactive.
For the compound `O=[N+]([O-])c1ccc(F)c([N+](=O)[O-])c1`, the Potency entry in [1], in test [18], in [4], in test [5], in test [19] and in test [7] was “inactive” each time. The Potency result in test [9], in [10], in test [14] and in test [16] was “inactive” each time. Also, in test [8], the Potency was 30.9 µM (active).
For the compound `CC(c1ccc(O)cc1)(c1ccc(O)cc1)c1ccc(O)cc1`, the Potency entry in test [1], in test [8], in test [13] and in [14] was “inactive” in each case. In addition, in test [10], the Potency was 19.3 µM (active). Further, the outcome in test [15] was inactive.
In the case of `CCCN(CCC)c1c([N+](=O)[O-])cc(S(C)(=O)=O)cc1[N+](=O)[O-]`, the Potency entry in [1], in test [18], in [3], in test [4], in [5] and in test [19] was “inactive” throughout. Moreover, the Potency entry in test [8], in [9], in test [11], in test [12], in test [13] and in [14] was “inactive” in each case. The call in test [15] was inactive.
With `C=CC(=O)OCC(C)C`, the Potency result in [17], in test [18], in test [2], in [3], in test [4] and in test [5] was “inactive” each time. In addition, the Potency entry in test [19], in [7], in [8], in [9], in test [10] and in [11] was “inactive” in each case. The Potency entry in test [12], in test [13], in [14] and in test [16] was “inactive” in each case. In addition, the compound was called inactive in test [6] and in test [15].
Turning to `O=C(O)C1(c2ccc3c(c2)OC[C@H](Cc2ccc(-c4ccccc4)cc2)[C@H]3O)CCCC1`, the Potency result in test [1], in test [7], in test [8], in test [9], in [13] and in [14] was “inactive” each time. Moreover, the Potency was 27.3 µM (active) in test [4] and 48.6 µM (active) in test [10]. For the same compound, in test [6], the compound was classed as inactive.
Regarding `CN1C[C@H](CNC(=O)OCc2ccccc2)C[C@@H]2c3cccc4c3c(cn4C)C[C@H]21`, the Potency result in [1], in test [18], in test [3], in test [8], in [9] and in test [10] was “inactive” each time. Moreover, the Potency entry in test [13], in test [14] and in [16] was “inactive” each time. For the same compound, the outcome in test [6] and in test [15] was inactive.
